A selection: hits, their analogues and other compounds. The true share with any hit is near 1.4%.
AID504770: growth inhibitors of E. coli YBA685 in a screen for V. cholerae RctB (chromosome II replication) inhibitors; E. coli YBA685 rctB-dependent plasmid, OD600 growth, 3 h; active compounds read low; 130,000 tested, 0.27% active; z-score (no concentration beside the values); in the data active means z-score below about -2, passing the limit was not always enough
Mtb MbtI inh: blocks the Mycobacterium tuberculosis siderophore enzyme MbtI. purified MbtI enzyme, fluorescence intensity read-out. inhibition, % (concentration not given with the values). 100,000 tested, 0.89% active. AID 493033; in the data active means inhibition mostly above about 56%, no sharp cut-off; inactive means mostly below about 77%
PV pol inh: inhibitors of poliovirus RNA polymerase binding and polymerization. P03300. poliovirus polymerase elongation, fluorescence polarization; active compounds read low. % elongation, % (compound at 16.7 µg/mL). 150,000 tested, 0.66% active. AID 588519; in the data active means % elongation below about 90%
Target sequence (P03300 1749-2209 limits assumed): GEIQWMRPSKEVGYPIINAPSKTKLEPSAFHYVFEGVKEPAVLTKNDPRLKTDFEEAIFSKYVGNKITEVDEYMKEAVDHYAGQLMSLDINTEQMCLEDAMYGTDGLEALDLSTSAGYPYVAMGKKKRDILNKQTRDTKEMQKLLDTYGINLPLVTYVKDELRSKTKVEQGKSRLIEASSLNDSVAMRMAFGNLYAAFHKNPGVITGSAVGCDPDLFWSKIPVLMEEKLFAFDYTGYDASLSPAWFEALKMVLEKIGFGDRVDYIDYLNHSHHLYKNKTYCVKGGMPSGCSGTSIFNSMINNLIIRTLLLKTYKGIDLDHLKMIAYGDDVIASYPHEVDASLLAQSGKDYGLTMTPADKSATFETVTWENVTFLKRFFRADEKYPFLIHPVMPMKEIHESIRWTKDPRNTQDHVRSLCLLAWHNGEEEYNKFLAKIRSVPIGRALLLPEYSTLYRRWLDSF
Mtb MenB inh: blocks the Mycobacterium tuberculosis MenB enzyme. 100,000 tested, 0.43% active. AID 540299. P9WNP5. MenB enzyme assay, absorbance read-out. inhibition, % (concentration not given with the values); in the data active means inhibition above about 21%, passing the limit was not always enough
Starred values were filed as active, the others as inactive; i = inactive; . = not tested or not shown; ! = not active in a repeat.

SMILES	AID504770	Mtb MbtI inh	PV pol inh	Mtb MenB inh
COCC(C)N=C1NN=C(c2cc(C)n(-c3c(C)n(C)n(-c4ccccc4)c3=O)c2C)CS1 (stereo not drawn)	-0.05	1.8	108.0	-46.7
O=S(=O)(c1ccc(=S)[nH]c1)N1CCCCCC1	1.65	94.8*	106.0	-7.7
O=C(NC1CCCCC1)c1sc(=S)n2c1[nH]c(=O)c1ccccc12	1.85	96.0*	98.0	1.8
COc1ccc2c(c1)C(C(C#N)C#N)c1c(nc(N)c(C#N)c1N)O2 (stereo not drawn)	-3.05*	64.3	96.0	-25.0
CN(C)c1[nH]ncc1-c1ccccc1	-0.6	.	.	.
CCn1cc2c(n1)-c1c(oc(C(=O)Nc3ccc(Cl)cc3)c1C)CC2	0.05	9.7	88.0*	9.5
Cc1c(N=Cc2cc(Br)cc(Br)c2O)cccc1C(=O)O	-0.7	-12.9	88.0*	-55.6
Oc1ccc(C(=S)N2CCCCC2)cc1	0.5	57.9*	96.0	-54.5
Cc1cc(C(=O)COn2nnc3ccc(S(C)(=O)=O)cc32)c(C)n1C	-0.3	-9.4	101.0	-39.6
O=S1(=O)CCN(Cc2ccc(NS(=O)(=O)c3ccc(Cl)cc3)cc2)CC1	0.25	.	.	.
NC(=O)CN(C1CCCCC1)S(=O)(=O)c1ccc(Br)cc1	-0.2	i	99.0	41.0*
Nn1cnn(CC(=O)Nc2nccs2)c1=S	1.65	.	74.0*	-16.9
COc1ccc2c(c1)cc1n2CCN=C1N	-1.3	.	89.0*	-5.3
Cc1cc(C)c2c(-n3cccc3)c(C(=O)NCc3cccnc3)sc2n1	-0.55	15.0	102.0	7.6
O=C(COCc1nc2ccccc2s1)Nc1ccc(-c2nnc3n2CCCCC3)cc1	-0.05	-0.9	89.0*	-22.6
Cc1cc(=O)nc2c3ccccc3n(C(C)C(=O)Nc3c(F)c(F)cc(F)c3F)n12 (stereo not drawn)	-0.55	112.8	105.0	3.9
CC1Cc2ccccc2N1C(=O)COC(=O)c1ccccn1 (stereo not drawn)	-0.4	1.8	103.0	10.1
CCN(CC)CCNc1nc2c(c(=O)n(C)c(=O)n2C)n1CCc1ccccc1	2.25	19.1	103.0	22.7*
Cc1nc2c3ccccc3nc(NNC(=O)CCC(=O)N3CCN(c4ccc(F)cc4)CC3)n2n1	.	.	95.0	.
Cc1[nH]n(-c2ccc(Br)cc2)c(=O)c1C1=c2ccccc2=NC1=O	-0.35	64.0*	101.0	2.9
COc1ccc(CNC(=O)Nc2cn(CC(C)C)c(=O)c3ccccc23)cc1	.	.	60.0*	.
CC1=C(C(=O)Nc2ccccc2)C(c2ccncc2)C(C#N)=C(S)N1 (stereo not drawn)	0.1	.	47.0	-17.0
CCS(=O)(=O)c1ccc2oc(NC(=O)CCCOc3ccc(Cl)cc3C)nc2c1	-0.8	2.3	105.0	-2.5
O=c1[nH]nc(SCc2cccc3ccccc23)c(=O)[nH]1	2.8	51.2*	100.0	-18.8
CN(C)/C=C1/C=C(c2ccccc2)OC1=S	2.9	79.9*	99.0	-167.7
SMILES	AID504770	Mtb MbtI inh	PV pol inh	Mtb MenB inh
CCOC(=O)NC(=S)Nc1ccc(OC)cc1	-0.35	-4.8	100.0	-7.1
CCn1cc(C(=O)O)c(=O)c2cc(F)c(F)cc21	-1.35	-211.2	100.0	-27.3
COC(=O)C1=C(C)NC(C)=C(C(=O)OC)C1c1ccccc1	1.1	.	.	.
CCCCNC(=O)CCC(=O)NNc1nc2ccccc2c2nc(C)nn12	.	.	81.0*	.
Clc1ccc2c(c1)CN(Cc1ccccc1)CO2	-2.2	6.1	99.0	12.7
CC1=NN(c2nc3ccccc3[nH]2)C(=O)C1Cc1ccccc1 (stereo not drawn)	-0.85	75.7*	107.0	-74.1
O=c1ccc2cc3c([nH]c4ccc(Br)cc43)oc-2c1O	0.5	96.8*	86.0	-119.3
S=c1nc(CCCCc2nc(=S)[nH][nH]2)[nH][nH]1	-0.45	71.8*	75.0*	7.6
COC(=O)c1sc(N)nc1C	-0.45	.	.	.
COC(=O)C1=C(C)NC(C)=C(C(=O)OC)C1c1ccccc1[N+](=O)[O-]	0.75	79.2*!	101.0	-4.0
Cn1c(CCC(=O)O)nc2ccccc2c1=O	1.85	-6.2	111.0	-18.6
CC(SCc1nc2sc3c(c2c(=O)[nH]1)CCCC3)C(=O)NCc1ccco1 (stereo not drawn)	0.4	18.4	120.0	-20.0
Cc1[nH]n(-c2ccccc2)c(=O)c1Sc1ccc(Cl)cc1	-0.8	-207.3	102.0	-6.1
COCCn1c(=S)[nH]c2sc(C)c(C)c2c1=O	0.15	100.5*	80.0*	-48.0
Cc1ccc(N2C(=O)C(C)C(N3CCCCC3)C2=O)cc1 (stereo not drawn)	0.35	.	.	.
COc1ccc(-c2cn3c(n2)sc2cc(C(=O)NCCCN4CCCCCC4)ccc23)cc1	.	.	100.0	.
O=C1c2ccccc2C(=O)N1CCSC1=Nc2ccccc2C2CC=NN12 (stereo not drawn)	0.65	-1.4	105.0	34.1*
Cc1ccc(S(=O)(=O)NC(=O)c2ccc(Cl)nc2Cl)cc1	-0.55	-4.2	62.0*	.
Oc1cc(Cl)c(Cl)cc1O	-3.45*	102.1*	92.0	-60.9
COc1ccccc1OCc1nnc(SCC(=O)N2CCc3ccccc3C2)n1C	-0.5	-6.2	101.0	-62.5
CC(=O)Nc1ccc(-n2cc(-c3ccccc3)nc2SCC(N)=O)cc1	-1.2	-6.7	102.0	.
O=c1c(Cl)c(Nc2ccc(F)cc2)cnn1-c1ccccc1	-0.4	3.3	84.0*	2.5
N#CC(C#N)=C(c1ccccc1)c1ccccc1	-0.25	-1.7	99.0	-58.0
CC(NC(=O)CCOc1ccccc1)c1ccc(-n2ccnc2)cc1 (stereo not drawn)	0.5	-9.9	103.0	-9.0
COC(=O)c1c(-c2cccs2)csc1NC(=O)c1ccc(C(C)(C)C)cc1	.	.	77.0*	.
SMILES	AID504770	Mtb MbtI inh	PV pol inh	Mtb MenB inh
CC(C)(C)c1ccc(C(=O)Nc2ccc(-c3nc4ccccc4o3)c(O)c2)cc1	.	.	-10.0*	.
CCOC(=O)c1c(-c2ccc(C)cc2)csc1NC(=O)c1cc(=O)c2cc(C)ccc2o1	.	.	61.0*	.
CCN(CC)Cn1c(=S)sc2ccccc21	-1.55	86.7*	100.0	-13.1
Cc1c(C(=O)CSc2ncc(C#N)c(N)n2)c2ccccc2n1C	0.15	.	102.0	29.6*
Cc1cc(=O)[nH]c2c(C)c(Cl)ccc12	-0.7	2.0	101.0	28.8*
Cc1ccc(-c2nc(SCC(=O)c3ccc(Cl)cc3)n[nH]2)cc1	1.9	.	.	.
COc1ccc(NC(=O)CN(c2ccc(C)cc2)S(=O)(=O)c2cccs2)cc1OC	.	.	103.0	.
CCNc1ncnc2c1nnn2C	.	.	103.0	.
CCN1C(=O)c2cccc3c(NC(C)=O)ccc1c23	0.05	.	108.0	-37.0
O=C(CSc1nncc(=O)[nH]1)NCc1ccccc1	0.45	11.4	99.0	0.6
O=C(CN1CCN(c2ncnc3scc(-c4ccc(Cl)cc4)c23)CC1)NC1CC1	-4.9*	-5.4	105.0	-5.6
CO/N=C(/C(=O)N[C@@H]1C(=O)N2C(C(=O)O)=C(COC(C)=O)CS[C@H]12)c1csc(N)n1	-3.15*	-14.9	100.0	4.5
O=C(O)CCC(=O)N1N=C(c2ccccc2)CC1c1ccc2nccnc2c1 (stereo not drawn)	-0.6	15.0	99.0	49.9*
Cc1ccc(N(CC(=O)Nc2ccc(C)c(Cl)c2)S(=O)(=O)c2cccs2)cc1	.	.	89.0*	.
FC(F)(F)c1n[nH]c(=S)n1/N=C/c1c[nH]c2ccccc12	0.25	.	95.0	-5.0
O=C(Nc1ccc(NC(=O)c2ccccc2O)cc1)c1ccccc1	1.1	.	.	.
Cc1noc(C)c1COc1cccc(C(=O)N2CCc3ccccc32)c1	-2.45*	-2.1	106.0	-17.1

Screens deposited in PubChem by ICCB-Longwood Screening Facility, Harvard Medical School.
